Structures can show the parent of a compound that is named as a salt. ± gives the uncertainty stated by the source.

This assay concerns THP-1. Description: CD54 surface expression induction over DMSO control (% over DMSO); higher = stronger dendritic cell activation. The note with it: exposure time: 24 h. How it is done: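 hCLAT-like CD54 and CD86 surface expression on THP1 cells after 24 h exposure at a single concentration (highest non-cytotoxic concentration, or 100-200 µM if not cytotoxic). Flow cytometry (iQue) was run on 5,000 live cells.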
`O=C(CCl)c1ccccc1` [2-Chloroacetophenone] (100 µM): the “CD54 surface expression induction” value is 24.1 ± 11.

As to `c1cc(OCC2CO2)ccc1Cc1ccc(OCC2CO2)cc1` (centres undefined) [Bis[4-(glycidyloxy)phenyl]methane] (100 µM), the “CD54 surface expression induction” value came to 6.35 ± 4.5. As for `CN1C[C@H](C(=O)N[C@]2(C)O[C@@]3(O)[C@@H]4CCCN4C(=O)[C@H](Cc4ccccc4)N3C2=O)C=C2c3cccc4[nH]cc(c34)C[C@H]21` [Ergotamine D-tartrate*] (79 µM), the figure is 228 ± 28. Take `O=C(O)c1ccc(=O)[nH]c1` [6-Hydroxynicotinic acid] (100 µM): the “CD54 surface expression induction” value was -3.56 ± 0.01. For the molecule `[Cl][Cd][Cl]` [Cadmium II chloride] (200 µM), the “CD54 surface expression induction” value stood at 50.2 ± 4.8. As for `CCOC(=O)NC(=S)Nc1ccccc1NC(=S)NC(=O)OCC` [Thiophanate] (100 µM), the figure is 18.5 ± 4.7. As for `COc1ccc(O)c(C(C)(C)C)c1` [2-tert-Butyl-4-methoxyphenol] (200 µM), the “CD54 surface expression induction” value was determined as 0.6 ± 0.57.

On to `CCOP(=S)(OCC)Oc1cnc2ccccc2n1` [Quinalphos] (200 µM), for which the “CD54 surface expression induction” value was -1.41 ± 9.

`COP(=O)(OC)OC(Br)C(Cl)(Cl)Br` (centres undefined) [Naled] (100 µM): the “CD54 surface expression induction” value worked out at 3.64 ± 4.3. The figure for `Nc1ccc(N)cc1` [1,4-Benzenediamine] (10 µM) is 30.8. For the molecule `CCOP(=S)(OCC)SC(CCl)N1C(=O)c2ccccc2C1=O` (centres undefined) [Dialifor] (100 µM), the “CD54 surface expression induction” value is -4.61 ± 27. As for `C[C@]12CC[C@H](O)C[C@H]1CC[C@@H]1[C@@H]2C[C@@H](O)[C@]2(C)[C@@H](C3=CC(=O)OC3)CC[C@]12O` [Digoxigenin] (10 µM), the figure is 27.6 ± 4.9; as for `c1cc(OCC2CO2)cc(OCC2CO2)c1` (centres undefined) [Diglycidyl resorcinol ether (DGRE)] (10 µM), -3.16 ± 4.6; as for `O=C(CCl)CCl` [1,3-Dichloropropanone] (200 µM), -1.2 ± 0.3.

In the case of `CN(C)c1ccc(N(C)C)cc1` [*N,N,N',N'-Tetramethyl-p-phenylenediamine] (200 µM), the “CD54 surface expression induction” value worked out at 91.8 ± 6. As for `Nc1ccc(-c2ccccc2)cc1` [4-Biphenylamine hydrochloride] (100 µM), the figure is -0.07 ± 4.1.

With `NNCc1ccccc1` (100 µM), the “CD54 surface expression induction” value was -19.4 ± 21. As for `CN(C)c1ccc(N)cc1` [N,N-Dimethyl-p-phenylenediamine] (100 µM), the figure is 30.8 ± 7.3. The figure for `COP(=S)(OC)Oc1ccc(SC)c(C)c1` [Fenthion] (100 µM) is -7.55 ± 5.7.

On to `CCCCOCN(C(=O)CCl)c1c(CC)cccc1CC` [Butachlor] (10 µM), for which the “CD54 surface expression induction” value is -3.73 ± 3.2. The figure for `CCC(C)(c1ccc(O)cc1)c1ccc(O)cc1` [Bisphenol B] (200 µM) is 3.9 ± 0.67; for `c1ccc2c(c1)OCC(C1=NCCN1)O2` (centres undefined) [Idazoxan] (10 µM) it is -6.12 ± 5.1; for `Nc1ccc2ccccc2c1` [2-Naphthylamine] (100 µM) it is 10.3 ± 0.75. As for `C=CC(=O)OCC(COC(=O)C=C)(COC(=O)C=C)COC(=O)C=C` [Pentaerythritol tetraacrylate] (10 µM), the figure is 1.03 ± 1.9. As for `COP(=S)(OC)Oc1nc(Cl)c(Cl)cc1Cl` [Chlorpyrifos-methyl] (200 µM), the figure is 20.5 ± 8.1; as for `COc1ccccc1N` [2-Methoxyaniline hydrochloride] (100 µM), 2.44 ± 0.25. As for `COc1ccc(C(c2ccc(OC)cc2)C(Cl)(Cl)Cl)cc1` [Methoxychlor] (200 µM), the “CD54 surface expression induction” value amounted to 27.4 ± 9.6. As for `O=C1C=CC(=O)c2ccccc21` (10 µM), the figure is 239 ± 45; as for `[CH3][Hg][Cl]` [Methyl mercuric (II) chloride] (10 µM), 36.6 ± 5.5; as for `c1ccc(-c2cccc(-c3ccccc3)c2)cc1` [1,1':3',1''-Terphenyl] (200 µM), -8.04 ± 5.3. In the case of `CCNc1nc(NC(C)(C)C)nc(SC)n1` [Terbutryn] (100 µM), the “CD54 surface expression induction” value was 1.12 ± 1.2. As to `ClC1=C(Cl)C(Cl)(Cl)C(Cl)=C1Cl` [Hexachlorocyclopentadiene] (200 µM), the “CD54 surface expression induction” value turned out to be 47.8 ± 5.2. As for `N#CCC#N` [Propanedinitrile] (199 µM), the figure is -2.75 ± 3. Take `CCc1cccc(CC)c1N(COC)C(=O)CCl` [Alachlor] (100 µM): the “CD54 surface expression induction” value came to 26.5 ± 9.3. As for `OC[P+](CO)(CO)CO` [Tetrakis(hydroxymethyl)phosphonium SO4] (100 µM), the figure is 8.38 ± 1.4. For the molecule `[OH-].c1cc[c]([Sn+]([c]2ccccc2)[c]2ccccc2)cc1` [Triphenyltin hydroxide] (10 µM), the “CD54 surface expression induction” value is 54.7 ± 30. For `O=C(N/N=C/c1ccc([N+](=O)[O-])o1)c1cc([N+](=O)[O-])cc([N+](=O)[O-])c1O` [Nifursol] (200 µM), the “CD54 surface expression induction” value was 24.5 ± 8.

In the case of `O=[N+]([O-])c1c(Cl)c(Cl)c(Cl)c(Cl)c1Cl` [Pentachloronitrobenzene] (100 µM), the “CD54 surface expression induction” value was determined as 14.3 ± 4.8. Consider `c1ccc2sc(SNC3CCCCC3)nc2c1` [N-Cyclohexyl-2-benzothiazolesulfenamide] (100 µM), for which the “CD54 surface expression induction” value is -15.5 ± 5.8.

Values taken from the supplement of paper PMC10933113.
